Measured values taken from the supplement of paper PMC6555819.

Key:
Test in all cases: PBM binding z-score (relative to random genomic background probes); higher = stronger binding; sequences stand for … in GC…GCGATTGACAGCGTAGAATGAAGG
[1] = tested on: FXR:RXRa (NR concentration 270 nM, RXRa partner concentration 90 nM)
Procedure, shortened: (§1)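 Custom Agilent 4×180K protein-binding microarrays carried double-stranded probes. Their 34-nt variable regions held direct-repeat seeds, single-nucleotide variants, half-site ablations and random human genomic background sequences. Arrays were incubated 1 h with ligand-free nuclear receptor dimers in PBS pH 7.4, 2% milk, 0.02% Triton X-100, 1 mM DTT, 0.2 mg/mL BSA and 0.4 mg/ml salmon testes DNA. Antibodies against each partner (one per run) detected binding, and scanned fluorescence was regression-normalized. Binding z-scores use random background probes as reference.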

[2] = tested on: LXRa:RXRa (NR concentration 270 nM, RXRa partner concentration 90 nM)
Procedure, shortened: as §1

[3] = tested on: LXRa homodimer (NR concentration 270 nM)
Procedure, shortened: as §1

[4] = tested on: LXRb:RXRa (NR concentration 270 nM, RXRa partner concentration 90 nM)
Procedure, shortened: as §1

[5] = tested on: LXRb homodimer (NR concentration 270 nM)
Procedure, shortened: as §1

[6] = tested on: PPARa:RXRa (NR concentration 270 nM, RXRa partner concentration 90 nM)
Procedure, shortened: as §1

[7] = tested on: PPARg:RXRa (NR concentration 180 nM, RXRa partner concentration 90 nM)
Procedure, shortened: as §1

[8] = tested on: PPARg:RXRa 270nM:90nM, anti-RXR (NR concentration 270 nM, RXRa partner concentration 90 nM)
Procedure, shortened: as §1

[9] = tested on: PPARg:RXRa 30nM:10nM, anti-RXR (NR concentration 30 nM, RXRa partner concentration 10 nM)
Procedure, shortened: as §1

[10] = tested on: PPARg:RXRa 90nM:30nM, anti-RXR (NR concentration 90 nM, RXRa partner concentration 30 nM)
Procedure, shortened: as §1

[11] = tested on: PPARg:RXRa DBDmut IVT, anti-RXR (DBD mutation: RXRa K156A/R161A, NR concentration 270 nM, RXRa partner concentration 90 nM)
Procedure, shortened: as §1

[12] = tested on: PPARg:RXRa IVT, anti-PPARg (NR concentration 270 nM, RXRa partner concentration 90 nM)
Procedure, shortened: as §1

[13] = tested on: PPARg DBDmut:RXRa IVT, anti-PPARg (DBD mutation: PPARg1 K132A/R137A, NR concentration 270 nM, RXRa partner concentration 90 nM)
Procedure, shortened: as §1

[14] = tested on: PPARg DBDmut IVT, anti-PPARg (DBD mutation: PPARg1 K132A/R137A, NR concentration 270 nM)
Procedure, shortened: as §1

[15] = tested on: PPARg homodimer (NR concentration 180 nM)
Procedure, shortened: as §1

[16] = tested on: PXR:RXRa (NR concentration 270 nM, RXRa partner concentration 90 nM)
Procedure, shortened: as §1

[17] = tested on: PXR homodimer (NR concentration 270 nM)
Procedure, shortened: as §1

[18] = tested on: RARa:RXR (NR concentration 270 nM, RXRa partner concentration 90 nM)
Procedure, shortened: as §1

[19] = tested on: RARa homodimer (NR concentration 270 nM)
Procedure, shortened: as §1

[20] = tested on: RARb:RXRa (NR concentration 270 nM, RXRa partner concentration 90 nM)
Procedure, shortened: as §1

Row | Sequence | PBM binding z-score [1] | PBM binding z-score [2] | PBM binding z-score [3] | PBM binding z-score [4] | PBM binding z-score [5] | PBM binding z-score [6] | PBM binding z-score [7] | PBM binding z-score [8] | PBM binding z-score [9] | PBM binding z-score [10] | PBM binding z-score [11] | PBM binding z-score [12] | PBM binding z-score [13] | PBM binding z-score [14] | PBM binding z-score [15] | PBM binding z-score [16] | PBM binding z-score [17] | PBM binding z-score [18] | PBM binding z-score [19] | PBM binding z-score [20]
1 | CGTCCAAGGTCAAGGTCAGTGTAAGAGACTCGAA | 7.52 | 5.66 | 1.6 | 4.66 | 0.633 | 5.87 | 6.25 | 6.02 | 2.39 | 4.8 | 3.46 | 4.48 | 2.06 | 0.0248 | 3.45 | 5.09 | 1.07 | 5.28 | 2.14 | 5.47
2 | TAGCCTAGGTCATGGGACAGTATACCACGCGAAC | 5.01 | 3.4 | 0.47 | 3.01 | 0.331 | 4.29 | 3.92 | 3.74 | 1.14 | 2.55 | 1.93 | 3.38 | 0.841 | 0.664 | 2.06 | 1.99 | -0.252 | 2.89 | 0.415 | 3.88
3 | CGTCCAAGGTGAAGGTCAGTGAAAGAGACTCGAA | 1.84 | 1.4 | -0.233 | 1.25 | -0.872 | 3.04 | 2.5 | 2.81 | 0.634 | 1.96 | 1.92 | 2.94 | -0.298 | -0.465 | 0.911 | 1.43 | -0.222 | 2.11 | 0.387 | 3.93
4 | ATATGTAGGTTACATCCGGGTCAGTCAGGCTATG | 1.08 | 2.95 | 0.519 | 1.74 | 0.572 | 3.66 | 5.53 | 4.69 | 2.14 | 3.86 | 7.52 | 7.34 | 2.22 | 1.82 | 1.39 | 2.01 | 0.364 | 2.42 | 0.784 | 1.96
5 | CCTTTCGGGTCAAGGTTATAGCACGGGTGGTACG | 5.72 | 3.85 | 0.197 | 3.11 | 0.545 | 5.06 | 4 | 5.1 | 1.91 | 4.2 | 1.96 | 3.48 | 0.691 | 0.648 | 2.93 | 3.67 | 0.171 | 4.51 | 0.494 | 4.3
6 | TCTTGTAGTTCAAAGGTTAAGAAAGCCGAAGCCT | 4.09 | 4.39 | 1.23 | 3.51 | 0.628 | 5.16 | 7.14 | 7.29 | 7.28 | 7.39 | 1.69 | 2.84 | 0.125 | 1.99 | 1.87 | 4.59 | 0.443 | 6.25 | 0.439 | 3.36
